The target of experiment [1] is T1, Serine/threonine-protein kinase BRSK1 (Homo sapiens) (UniProt Q8TDC3).
T1 sequence (whole entry): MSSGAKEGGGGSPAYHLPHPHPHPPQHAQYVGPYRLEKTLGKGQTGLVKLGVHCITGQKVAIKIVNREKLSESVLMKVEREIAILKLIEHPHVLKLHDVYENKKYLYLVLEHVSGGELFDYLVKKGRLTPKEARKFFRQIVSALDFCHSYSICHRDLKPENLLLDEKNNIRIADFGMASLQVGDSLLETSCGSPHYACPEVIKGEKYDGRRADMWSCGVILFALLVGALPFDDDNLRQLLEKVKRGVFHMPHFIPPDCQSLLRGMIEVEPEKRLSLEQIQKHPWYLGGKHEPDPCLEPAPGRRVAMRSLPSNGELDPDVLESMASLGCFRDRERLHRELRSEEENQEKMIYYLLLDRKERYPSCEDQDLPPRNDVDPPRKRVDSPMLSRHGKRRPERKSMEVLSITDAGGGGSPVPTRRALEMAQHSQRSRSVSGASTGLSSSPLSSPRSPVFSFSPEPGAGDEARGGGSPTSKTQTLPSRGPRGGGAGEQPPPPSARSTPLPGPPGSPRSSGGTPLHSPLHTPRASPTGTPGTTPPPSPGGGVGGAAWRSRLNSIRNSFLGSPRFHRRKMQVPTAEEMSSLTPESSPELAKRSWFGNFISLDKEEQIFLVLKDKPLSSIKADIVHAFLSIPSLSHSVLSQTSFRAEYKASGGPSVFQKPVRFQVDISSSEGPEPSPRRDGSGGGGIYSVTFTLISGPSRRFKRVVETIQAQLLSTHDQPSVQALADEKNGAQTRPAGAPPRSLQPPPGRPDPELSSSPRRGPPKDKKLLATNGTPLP
The conditions noted are these: at 1 µM.

Experiment [2] concerns the target T1, Serine/threonine-protein kinase BRSK1 (Homo sapiens). The conditions noted are these: at 10 µM.
Experiment [3] deals with T2, Serine/threonine-protein kinase BRSK2 (Homo sapiens) (UniProt Q8IWQ3).
T2 sequence (whole entry): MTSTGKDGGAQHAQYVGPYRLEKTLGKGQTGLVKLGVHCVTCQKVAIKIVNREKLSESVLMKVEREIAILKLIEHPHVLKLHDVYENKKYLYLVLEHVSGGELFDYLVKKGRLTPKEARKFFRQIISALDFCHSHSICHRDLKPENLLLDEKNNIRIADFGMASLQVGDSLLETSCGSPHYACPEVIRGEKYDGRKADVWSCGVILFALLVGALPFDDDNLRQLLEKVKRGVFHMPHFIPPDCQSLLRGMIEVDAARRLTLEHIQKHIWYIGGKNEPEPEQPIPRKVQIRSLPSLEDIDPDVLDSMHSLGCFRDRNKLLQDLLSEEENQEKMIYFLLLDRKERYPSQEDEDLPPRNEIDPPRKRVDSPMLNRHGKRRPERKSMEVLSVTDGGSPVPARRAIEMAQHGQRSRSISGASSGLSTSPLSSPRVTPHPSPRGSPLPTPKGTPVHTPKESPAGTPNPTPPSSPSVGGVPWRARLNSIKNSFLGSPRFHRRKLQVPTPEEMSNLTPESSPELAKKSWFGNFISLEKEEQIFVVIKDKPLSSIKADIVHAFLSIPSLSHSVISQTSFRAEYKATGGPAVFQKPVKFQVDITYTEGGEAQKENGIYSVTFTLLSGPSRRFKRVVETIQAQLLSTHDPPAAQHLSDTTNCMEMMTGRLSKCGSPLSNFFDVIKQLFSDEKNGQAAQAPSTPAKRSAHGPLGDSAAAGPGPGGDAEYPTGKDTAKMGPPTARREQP
The conditions noted are these: at 1 µM.

Experiment [4] addresses T2, Serine/threonine-protein kinase BRSK2 (Homo sapiens). The conditions noted are these: at 10 µM.
For experiment [5], the target named is T3, Cyclin-dependent kinase 1/cyclin B1 (Homo sapiens) (UniProt P06493+P14635). The conditions noted are these: at 1 µM.
Experiment [6] has as its target T3, Cyclin-dependent kinase 1/cyclin B1 (Homo sapiens). The conditions noted are these: at 10 µM.
Experiment [7] has as its target T4, Cyclin-dependent kinase 2/cyclin A (Homo sapiens) (UniProt P24941+P20248+P78396). As to conditions: at 1 µM.
For experiment [8], the target named is T4, Cyclin-dependent kinase 2/cyclin A (Homo sapiens). As to conditions: at 10 µM.
Experiment [9] has as its target T5, Cyclin-dependent kinase 2/cyclin E (Homo sapiens) (UniProt P24864+P24941+O96020). The conditions noted are these: at 1 µM.
Experiment [10] has as its target T5, Cyclin-dependent kinase 2/cyclin E (Homo sapiens). The conditions noted are these: at 10 µM.
The target in experiment [11] is T6, CDK3/cyclin E (Homo sapiens) (UniProt P24864+O96020+Q00526). As to conditions: at 1 µM.
For experiment [12], the target named is T6, CDK3/cyclin E (Homo sapiens). The conditions noted are these: at 10 µM.
Experiment [13] deals with T7, Cyclin-dependent kinase 5/CDK5 activator 1 (Homo sapiens) (UniProt Q00535+Q15078). The conditions noted are these: at 1 µM.
The target of experiment [14] is T7, Cyclin-dependent kinase 5/CDK5 activator 1 (Homo sapiens). As to conditions: at 10 µM.
For experiment [15] the target is unchanged. The conditions noted are these: at 1 µM. This is another data set of the same source.
The target is the same in experiment [16]. As to conditions: at 10 µM. The source holds these as a separate data set.
In experiment [17] the target is T8, CDK6/cyclin D3 (Homo sapiens) (UniProt P30281+Q00534). The conditions noted are these: at 1 µM.
For experiment [18], the target named is T8, CDK6/cyclin D3 (Homo sapiens). As to conditions: at 10 µM.
Experiment [19] has as its target T9, Cyclin-dependent kinase 7/ cyclin H (Homo sapiens) (UniProt P51946+P50613). As to conditions: at 1 µM.
The target of experiment [20] is T9, Cyclin-dependent kinase 7/ cyclin H (Homo sapiens). The conditions noted are these: at 10 µM.

T6 sequence (O96020 whole entry, looked up): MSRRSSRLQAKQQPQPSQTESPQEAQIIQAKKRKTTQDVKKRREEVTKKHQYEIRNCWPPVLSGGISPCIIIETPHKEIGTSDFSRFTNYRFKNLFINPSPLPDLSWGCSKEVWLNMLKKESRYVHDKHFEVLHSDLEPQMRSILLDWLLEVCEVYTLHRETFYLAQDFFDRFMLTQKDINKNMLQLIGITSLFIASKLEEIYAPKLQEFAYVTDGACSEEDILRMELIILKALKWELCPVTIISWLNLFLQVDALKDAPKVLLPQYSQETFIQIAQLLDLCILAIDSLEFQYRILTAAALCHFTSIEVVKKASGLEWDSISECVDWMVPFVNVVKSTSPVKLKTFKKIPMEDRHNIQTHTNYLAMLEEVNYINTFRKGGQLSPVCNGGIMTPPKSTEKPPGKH
T6 sequence (P24864 whole entry, looked up): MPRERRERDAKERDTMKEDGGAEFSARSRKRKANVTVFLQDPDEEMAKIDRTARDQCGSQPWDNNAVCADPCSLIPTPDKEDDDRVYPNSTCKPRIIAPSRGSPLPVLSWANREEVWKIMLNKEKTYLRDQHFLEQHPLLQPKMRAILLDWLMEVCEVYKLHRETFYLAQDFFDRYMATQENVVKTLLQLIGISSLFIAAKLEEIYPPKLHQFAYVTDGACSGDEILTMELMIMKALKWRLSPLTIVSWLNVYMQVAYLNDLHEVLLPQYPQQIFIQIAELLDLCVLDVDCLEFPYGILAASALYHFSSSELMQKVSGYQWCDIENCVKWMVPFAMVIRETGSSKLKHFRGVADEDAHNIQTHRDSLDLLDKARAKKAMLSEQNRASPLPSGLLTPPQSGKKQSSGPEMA
T6 sequence (Q00526 whole entry, looked up): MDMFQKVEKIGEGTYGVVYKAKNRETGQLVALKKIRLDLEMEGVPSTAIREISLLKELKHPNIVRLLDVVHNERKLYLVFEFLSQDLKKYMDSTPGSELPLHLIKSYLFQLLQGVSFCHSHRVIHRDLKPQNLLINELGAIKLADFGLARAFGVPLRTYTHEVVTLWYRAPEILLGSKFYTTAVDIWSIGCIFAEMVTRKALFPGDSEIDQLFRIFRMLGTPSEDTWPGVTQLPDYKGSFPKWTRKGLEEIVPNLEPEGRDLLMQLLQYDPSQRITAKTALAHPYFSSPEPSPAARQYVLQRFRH
T7 sequence (Q00535 whole entry): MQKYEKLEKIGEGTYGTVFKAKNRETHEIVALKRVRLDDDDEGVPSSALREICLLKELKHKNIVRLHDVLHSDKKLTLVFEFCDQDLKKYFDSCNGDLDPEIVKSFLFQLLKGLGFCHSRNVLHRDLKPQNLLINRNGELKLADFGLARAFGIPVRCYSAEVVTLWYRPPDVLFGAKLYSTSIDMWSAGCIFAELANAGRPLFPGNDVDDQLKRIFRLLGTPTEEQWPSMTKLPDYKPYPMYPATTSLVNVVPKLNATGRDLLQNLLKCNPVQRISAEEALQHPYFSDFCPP
T7 sequence (Q15078 99-307 partner limits assumed): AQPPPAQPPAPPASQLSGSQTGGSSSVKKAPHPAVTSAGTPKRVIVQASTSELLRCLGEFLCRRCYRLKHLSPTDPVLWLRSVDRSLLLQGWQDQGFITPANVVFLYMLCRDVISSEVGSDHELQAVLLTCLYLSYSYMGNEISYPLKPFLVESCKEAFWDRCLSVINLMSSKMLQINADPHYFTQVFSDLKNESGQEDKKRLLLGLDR
T3 sequence (P06493 whole entry, looked up): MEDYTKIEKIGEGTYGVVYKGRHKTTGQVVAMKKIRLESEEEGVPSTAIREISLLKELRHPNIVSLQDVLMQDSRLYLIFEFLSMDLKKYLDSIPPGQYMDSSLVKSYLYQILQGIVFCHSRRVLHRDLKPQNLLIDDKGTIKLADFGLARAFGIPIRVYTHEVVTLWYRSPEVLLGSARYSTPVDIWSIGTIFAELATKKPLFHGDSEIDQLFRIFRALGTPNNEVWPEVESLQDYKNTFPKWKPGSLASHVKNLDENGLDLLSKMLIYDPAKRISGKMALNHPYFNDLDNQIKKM
T3 sequence (P14635 whole entry, looked up): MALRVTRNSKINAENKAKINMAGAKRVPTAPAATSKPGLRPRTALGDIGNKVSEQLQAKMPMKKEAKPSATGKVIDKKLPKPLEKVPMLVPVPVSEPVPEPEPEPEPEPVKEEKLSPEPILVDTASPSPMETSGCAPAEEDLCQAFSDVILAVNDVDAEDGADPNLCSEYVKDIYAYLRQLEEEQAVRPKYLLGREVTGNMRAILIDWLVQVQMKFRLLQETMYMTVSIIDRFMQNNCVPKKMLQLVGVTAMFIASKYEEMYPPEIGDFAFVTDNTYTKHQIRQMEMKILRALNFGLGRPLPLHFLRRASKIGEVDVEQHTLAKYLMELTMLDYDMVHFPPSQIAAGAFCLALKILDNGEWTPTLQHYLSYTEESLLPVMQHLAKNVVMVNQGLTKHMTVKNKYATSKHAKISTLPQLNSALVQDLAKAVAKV

Turning to `Nc1n[nH]c2nnc(-c3c(-c4ccccc4)nn4ccccc34)cc12`, the residual activity in [1] turned out to be 92%; in experiment [2], 70%; in experiment [3] it was 103%; in experiment [4], 96%; in [5], 107%; in experiment [6] it was 99%. Further, the residual activity in [7] was found to be 92%; in [8] it was 90%; in [9], 93%; in experiment [10], 96%; in experiment [11], 90%; in experiment [12], 90%. Further, the residual activity in experiment [13] was 95%; in [14] it was 99%; in experiment [15], 112%; in [16], 79%; in experiment [17], 81%; in [18], 43%. In addition, the residual activity in [19] was found to be 106%; in experiment [20], 89%.
Consider `CCN(CC)CCCCN1c2ccccc2Oc2ccc(Cl)cc21`, for which the residual activity in experiment [1] is 88%; in [2] it was 105%; in experiment [3], 131%; in experiment [4], 126%; in [5], 119%; in experiment [6], 96%. Further, the residual activity in [7] stood at 132%; in [8] it was 102%; in [9], 116%; in experiment [10], 106%; in experiment [11], 117%; in [12], 94%. Further, the residual activity in experiment [13] came to 99%; in [14], 102%; in [15], 100%; in experiment [16], 105%; in experiment [17], 108%; in experiment [18] it was 103%. The residual activity came to 89% in experiment [19] and 105% in [20].
`O=C1NC(=O)c2cc(Nc3ccc(F)cc3)c(Nc3ccc(F)cc3)cc21`: the residual activity in experiment [1] came out at 48%; in experiment [2], 56%; in [3] it was 107%; in [4] it was 92%; in [5], 111%; in [6], 90%. Besides, the residual activity in experiment [7] was 129%; in experiment [8], 79%; in experiment [9] it was 98%; in experiment [10], 69%; in [11], 86%; in experiment [12], 66%. For the same molecule, the residual activity in [13] came to 112%; in [14], 49%; in experiment [15], 81%; in [16], 60%; in experiment [17], 98%; in [18], 86%. For the same molecule, the residual activity in experiment [19] amounted to 78%; in experiment [20] it was 112%.
As to `Nc1nc(Nc2ccc(S(N)(=O)=O)cc2)nn1C(=S)Nc1c(F)cccc1F`, the residual activity was 0% in experiment [1]; 0% in experiment [2]; 0% in [3]; 1% in experiment [4]; 0% in [5]; -1% in [6]. Besides, the residual activity in experiment [7] is -2%; in experiment [8] it was -1%; in [9], -1%; in experiment [10] it was -2%; in [11], -2%; in [12], 0%. Moreover, the residual activity was -2% in [13]; -1% in [14]; -2% in experiment [15]; -1% in [16]; 19% in experiment [17]; 3% in experiment [18]. The residual activity in [19] is 2%; in experiment [20] it was -2%.
As to `O=C1NC(=O)c2c1c1c3ccccc3[nH]c1c1[nH]c3cc(Br)ccc3c21`, the residual activity in experiment [1] was 82%; in experiment [2], 55%; in experiment [3], 69%; in experiment [4], 32%; in [5], 92%; in experiment [6], 74%. The residual activity in experiment [7] turned out to be 84%; in experiment [8] it was 82%; in [9], 63%; in experiment [10], 67%; in [11], 88%; in experiment [12], 77%. For the same molecule, the residual activity was found to be 55% in experiment [13]; 62% in experiment [14]; 83% in experiment [15]; 68% in experiment [16]; 87% in experiment [17]; 58% in experiment [18]. Also, the residual activity in experiment [19] is 99%; in experiment [20], 94%.
With `Cc1nc(-c2ccccc2)c(-c2ccncc2)o1`, the residual activity in experiment [1] stood at 103%; in experiment [2], 85%; in [3], 120%; in [4], 96%; in experiment [5], 104%; in experiment [6], 92%. Also, the residual activity in experiment [7] was 97%; in experiment [8] it was 92%; in [9], 104%; in experiment [10], 95%; in [11], 92%; in [12], 91%. Moreover, the residual activity in [13] was 96%; in experiment [14], 94%; in experiment [15], 129%; in [16] it was 93%; in experiment [17] it was 110%; in experiment [18] it was 86%. In addition, the results for the residual activity in experiment [19] and in experiment [20] were 105% and 96%, respectively.
